Assay outcomes as filed in PubChem.
Shown are actives, neighbours in structure and some others; about 21% of the full set was active somewhere.
SARS PLpro yeast: SARS-CoV PLP inhibition in yeast. S. cerevisiae expressing SARS-CoV PLpro, growth rescue. AID 485353. Potency, µM (top dose mostly 32.9 µM), inactives show top-dose activity, positive = growth rescue, usual class: activators. 0.19% of 330,000 active; also: potency is read from the fitted curve at half-maximal effect; 0% is about no effect; nearly all actives have a fitted effect of over 55% in size
NS1 function inh: blocks influenza NS1 protein function; AID 2326; 0.4% of 270,000 active; Potency, µM (titrated, usually from 46.1 µM), inactives show top-dose activity, positive = more growth; also: potency is read from the fitted curve at half-maximal effect; actives are rising curves; nearly all actives have a fitted effect of over 50% in size
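Compounds were scored for reversing the slow growth caused by influenza A NS1 in S. cerevisiae, measured by optical density at 600 nm. Assay medium contained 2% galactose at pH 6.0; NS1-free yeast of the same strain were the positive control.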
Shiga inhibitor: blocks Shiga toxin action in Vero cells; 9.2% of 290,000 active; AID 2315; inhibition, % at 38.7 µM; Vero cells, Shiga toxin protein synthesis inhibition reporter; in the data active = inhibition mostly above about 28%, no sharp cut-off; inactive = mostly below about 43%; also: 0% is about no effect
Pf growth 48h: P. falciparum growth inhibition at 48 hours (one generation) | P. falciparum luciferase growth in erythrocytes, 48 h | Potency, µM (top dose mostly 28.7 µM), without a hit: top-dose activity change, negative = inhibition, actives largely listed as inhibitors | 5.9% of 310,000 active | AID 504832; active = well fitted inhibition curve with a large enough effect; inconclusive = small, poorly fitted or top-dose-only effect, or another doubt; inactive = no such curve, though single readings can be large or run the other way; also: potency is read from the fitted curve at half-maximal effect; % is scaled to controls: 0 for no effect and ±100 for the full control effect
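Here the parasites carry a stable luciferase gene and grow inside erythrocytes in Albumax-based RPMI medium with compound for one erythrocytic cycle. Activity is scored as loss of luminescent signal.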
CHX counter: affects cycloheximide protein synthesis inhibition readout, counter-screen. cell reporter, cycloheximide protein synthesis inhibition counterscreen. max response, %. 12% of 300,000 active; in the data active = max response mostly above about 13%, no sharp cut-off; inactive = mostly below about 14%; also: read at 38.3 µM for the half of the compounds with a filed dose; 0% is about no effect
Pf growth 96h: inhibits malaria parasite growth, 96 h. P. falciparum luciferase reporter growth, 96 h. Potency, µM (highest dose often 28.7 µM), without a hit: at the highest dose activity change, negative = inhibition, most hits filed as inhibitors. 6.9% of 320,000 active. AID 504834; active = well fitted inhibition curve with a large enough effect; inconclusive = small, poorly fitted or top-dose-only effect, or another doubt; inactive = no such curve, though single readings can be large or run the other way; also: potency is read from the fitted curve at half-maximal effect; % is scaled to controls: 0 for no effect and ±100 for the full control effect
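P. falciparum expressing integrated firefly luciferase, in erythrocytes at 2% hematocrit, 0.05% parasitemia, incubated with compounds 96 h at 37 C, 5% CO2. Growth inhibition read as loss of luminescence; two-generation exposure targets delayed-death apicoplast inhibitors.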
* hit, by the source's call; u = inconclusive; x = not tested or not shown; ! = not confirmed by another sample. Unless noted, calls follow the shape of the full dose curve.

SMILES	SARS PLpro yeast	NS1 function inh	Shiga inhibitor	Pf growth 48h	CHX counter	Pf growth 96h
O=C(OC[C@H]1O[C@@H](OC(=O)c2cc(O)c(O)c(OC(=O)c3cc(O)c(O)c(O)c3)c2)[C@H](OC(=O)c2cc(O)c(O)c(OC(=O)c3cc(O)c(O)c(O)c3)c2)[C@@H](OC(=O)c2cc(O)c(O)c(OC(=O)c3cc(O)c(O)c(O)c3)c2)[C@@H]1OC(=O)c1cc(O)c(O)c(OC(=O)c2cc(O)c(O)c(O)c2)c1)c1cc(O)c(O)c(OC(=O)c2cc(O)c(O)c(O)c2)c1	4%	x	x	u	x	9.3µM*
COc1ccc(CN2CCNC(=O)C2CC(=O)NC2CCCC2)c(OC)c1 (stereo not given)	-2%	7%	-5	u	-2	-11%
CC(C)CC(NC(N)=O)C(=O)Nc1ccc(Oc2ccccc2)cc1 (stereo not given)	3%	x	-8	3%	4	u
COCCCn1c(=O)c2ccccc2n(Cc2cc(C(=O)OC)ccc2OC)c1=O	2%	1%	-5	7.4µM*	2	15%
Oc1ccc(N2Cc3ccccc3C2)cc1	0%	u	15	-3%	20*	30%
O=C(CSc1ncccn1)NC(=O)Nc1ccc2c(c1)OCCO2	-1%	4%	46*	155%	35*	95%
c1ccc(-c2cnn3nnnc3n2)cc1	1%	1%	16	7%	1	5%
CCOC(=O)CCSc1nc(C)c2ccccc2n1	-5%	-63%	57*	56%	18*	12%
C/C(CCc1ccc2c(c1)OCO2)=N\NC(=O)c1ccccc1	0%	6%	76*	3%	36*	8%
O=C(Nc1nccs1)c1ccc(Cl)cc1[N+](=O)[O-]	-9%	6%	-14	30%	1	57%
CSc1ccc(C(=O)C2CCCN(S(=O)(=O)N(C)C)C2)cc1 (stereo not given)	-1%	-5%	-1	2%	0	24%
N=c1ccn(Cc2c(Cl)cccc2Cl)cc1	0%	2%	-8	u	1	u
CCOC(=O)c1cnn(-c2ccc([N+](=O)[O-])cc2)c1N	-1%	-6%	18	169%	15*	69%
O=C(Nc1ccccn1)c1onc2c1CCCC2	-13%	3%	10	48%	30*	110%
Cc1ccc(CNC(=O)CN(C(=O)C2(C)CC(=O)N=C3C=CC=CN32)c2cc(C)ccc2C)cc1 (stereo not given)	-5%	6%	-6	-3%	-7	-13%
CCCN1CCC(=O)N(C(CSc2ccc(C)cc2)CC(C)C)CC1 (stereo not given)	x	x	77*	x	42*	x
COc1ccc(N(Cc2cc3ccccc3[nH]c2=O)S(=O)(=O)c2ccc(OC)cc2)cc1	4%	4%	19	-25%	22	u
Cc1ccc(-n2nnnc2-c2cnc3ccc(Cl)cc3c2-c2ccccc2)cc1	13%	13%	-4	u	-2	u
CCOc1ccc(S(=O)(=O)/N=C(/Nc2ccc(S(N)(=O)=O)cc2)c2ccccc2)cc1	3%	x	x	x	x	x
CCN1C(=O)/C(=C\c2ccncc2)SC1=Nc1ccc(C)c(C)c1	-38%	5%	-10	u	5	1.9µM*
COCCCN1CN=C(NS(=O)(=O)c2ccc(C)cc2)NC1	-6%	0%	-3	2%	-6	-1%
CCOc1ccc2[nH]c3c(N4CCc5ccccc5C4)ncnc3c2c1	-5%	-5%	14	u	8	13µM*
COc1ccc(NC(=O)c2ccc(NC(=O)c3ccncc3)cc2)cc1	-1%	2%	-11	5%	-1	27%
COc1ccc(-c2nn(-c3ccccc3)cc2/C=C/C(=O)O)cc1[N+](=O)[O-]	7%	14%	41	-17%	13*	-8%
CCc1nnc(NC(=O)c2cccc(OC)c2)s1	-9%	-11%	65*	224%	42*	u
O=C(CN1C(=O)S/C(=C\c2ccccc2)C1=O)NNC(=O)c1ccccc1O	8%	10%	4	6%	-3	13%
O=C(c1ccc(Cl)nc1)c1cccs1	2%	1%	15	14%	-3	45%
